S2 tox = cell viability loss in ATXN counter-screen. Potency, µM (highest dose often 56.7 µM), usual class: cytotoxic. 0.49% of 400,000 active. S2 cells (HEK-293 line with an ATXN2-luciferase reporter) viability, CellTiter-Fluor protease fluorescence, 24 h; further: nearly all actives have a fitted effect of over 40% in size
VP16 counter = inhibits Gal4-VP16 luciferase reporter, ROR gamma counter-screen | Drosophila S2 Gal4-VP16 UAS-luciferase, luminescence, 20 h | Potency, µM (titrated, usually from 53.6 µM), most hits filed as inhibitors | 3.5% of 310,000 active | AID 2546;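 further: Gal4-VP16 expression switched on by copper sulfate through the metallothionein promoter; nearly all actives have a fitted effect of over 50% in size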
HepG2 viability = kills HepG2 cells in TGF-b inhibitor counter-screen | Potency, µM (highest dose often 46.1 µM), usual class: cytotoxic | HepG2 CAGA-GFP viability, ATP luminescence, 18 h | 0.76% of 410,000 active
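HepG2 CAGA-GFP cells (1000/well, DMEM with 1% FBS) received compound, then TGF-beta at 500 pg/mL final, and were incubated 18 hours at 37 degrees C. Viability was read by CellTiter-Glo luminescence. Media-only wells were set as complete cell-killing and DMSO as no toxicity.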
TGFb inhibitor = blocks TGF-b signaling; Potency, µM (series often up to 46.1 µM), hits mostly inhibitors; HepG2 CAGA-GFP TGF-b/SMAD3 reporter, GFP fluorescence, 18 h; TGF-beta stimulated, 500 pg/mL final; 1.2% of 410,000 active; further: nearly all actives have a fitted effect of over 65% in size
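HEPG2 CAGA-GFP cells (1000/well, DMEM with 1% FBS) were pre-incubated 2 h at 37 degrees C, given compound by pin tool, then stimulated with TGF-beta at 500 pg/mL final for 18 h before per-cell GFP fluorescence imaging.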
RORgamma inh = inhibitors of mouse ROR gamma transcriptional activity | P51450 | Drosophila S2 Gal4-RORgamma UAS-luciferase reporter, 20 h | Potency, µM (top dose mostly 53.6 µM), hits mostly inhibitors | 5.4% of 310,000 active; further: nearly all actives have a fitted effect of over 60% in size
Target sequence (P51450 whole entry, looked up, the tested form may be a part): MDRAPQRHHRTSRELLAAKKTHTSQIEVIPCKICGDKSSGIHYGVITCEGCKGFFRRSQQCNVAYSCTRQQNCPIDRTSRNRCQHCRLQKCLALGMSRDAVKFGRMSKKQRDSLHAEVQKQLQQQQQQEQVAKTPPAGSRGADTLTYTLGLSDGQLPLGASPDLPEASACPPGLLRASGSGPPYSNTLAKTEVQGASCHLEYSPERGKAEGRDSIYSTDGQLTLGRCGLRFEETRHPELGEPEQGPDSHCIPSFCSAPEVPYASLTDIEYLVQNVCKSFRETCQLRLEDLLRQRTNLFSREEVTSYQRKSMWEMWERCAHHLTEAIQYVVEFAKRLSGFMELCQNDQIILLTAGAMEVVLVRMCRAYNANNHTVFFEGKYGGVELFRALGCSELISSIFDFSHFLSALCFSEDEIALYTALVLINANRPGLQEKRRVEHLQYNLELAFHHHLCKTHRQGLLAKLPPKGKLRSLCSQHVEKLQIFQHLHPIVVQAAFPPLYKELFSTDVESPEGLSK
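Read-out: Photinus luciferase luminescence; inhibitors lower reporter signal. Insect Schneider cells with Gal4-ROR gamma fusion under metallothionein promoter, UAS reporter; 700 uM final copper sulfate induction, 20 hr, ambient temperature.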
ATXN2 expr inh = inhibitors of ATXN2 expression; 0.72% of 360,000 active; HEK-293 ATXN2-luciferase reporter, luminescence, 24 h; Potency, µM (top dose mostly 57 µM), most hits filed as inhibitors; further: nearly all actives have a fitted effect of over 55% in size
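qHTS (up to 57 uM final) was run with 24 h compound exposure of reporter cells at 37 °C. Each well was multiplexed: SteadyGlo luminescence measured ATXN2-luciferase expression after a fluorogenic Gly-Phe-AFC viability readout (25 uM final).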
Large screens that a line does not name were inactive. Compounds with a hit are over-represented: about 6.3% of the library has one in this group of screens. The call rests on the fitted dose curve; in most records, active means well fitted curve in the direction sought with a large enough effect; inconclusive means small, poorly fitted or top-dose-only effect, or another doubt; inactive means no such curve, though single readings can be large; an effect the other way counts as inactive or inconclusive.

Cc1cc(C)cc(NC(=O)N2CCC(C(N)=O)(N3CCCCC3)CC2)c1	none (no result: VP16 counter, RORgamma inh)
Cc1ccccc1-n1c(=O)c2ccccc2n2cnnc12	none (no result: S2 tox, ATXN2 expr inh)
CC1(C)c2[nH]c3ccccc3c2C[C@H]2C(=O)N(CCCCCO)CC(=O)N21	none
CS(=O)(=O)c1cccc(C(=O)Nc2nnc(C3=COCCO3)o2)c1	none (no result: VP16 counter, RORgamma inh)
CO[C@H]1OC2O[C@@]3(C)CC[C@H]4[C@H](C)CC[C@@H]([C@H]1C)[C@@]24OO3 (some centres not stated)	none (no result: S2 tox, HepG2 viability, TGFb inhibitor, ATXN2 expr inh)
COc1cc(OC)c(OC)cc1CN1CCOc2ccc(CN3CCN(C(C)=O)CC3)cc2C1	none (no result: VP16 counter, HepG2 viability, TGFb inhibitor, RORgamma inh, ATXN2 expr inh)
CCc1nnc(NC2=NCCC2)s1	S2 tox inconclusive, VP16 counter 18µM
Cc1cc(Nc2ccccc2C)nc(-n2nc(C)cc2C)n1	TGFb inhibitor inconclusive (no result: S2 tox, VP16 counter, RORgamma inh, ATXN2 expr inh)
CCOC(=O)C1=C(c2ccccc2)NC(=S)NC1c1cc([N+](=O)[O-])ccc1OC (configuration not stated)	VP16 counter inconclusive, RORgamma inh 12.6µM
CCN1C(=O)CC(N2CCC(C(=O)N3CCOCC3)CC2)C1=O (configuration not stated)	none
c1ccc(C2CNCCc3ccccc32)cc1 (configuration not stated)	none
Nc1c(-c2nc(-c3cccs3)no2)nnn1-c1ccc(Cl)cc1	none (no result: S2 tox, VP16 counter, RORgamma inh, ATXN2 expr inh)
COC(=O)c1cc(NC(=S)NCc2ccc(Cl)cc2)cc(C(=O)OC)c1	VP16 counter inconclusive, TGFb inhibitor inconclusive, RORgamma inh inconclusive
COc1cccc(-c2cc(C(=O)N/N=C/c3ccco3)c3ccccc3n2)c1	VP16 counter 7.08µM, RORgamma inh 3.16µM
CCc1c(C)sc(NC(=S)NC(C)C2CCCO2)c1C(=O)OC (configuration not stated)	VP16 counter 10µM, RORgamma inh 16µM
N#Cc1cc2ccccc2nc1SCc1ccccn1	VP16 counter inconclusive, RORgamma inh 6.31µM
Cn1c(NC(=O)c2ccc(Br)o2)cc(=O)n(C)c1=O	RORgamma inh 12.6µM
O=C(/C=C\Nc1ccccn1)c1ccccc1	VP16 counter 13µM, RORgamma inh 5µM
CCOC(=O)N1CCN(C(=O)C[C@@H]2C[C@@]3(C(=O)OCC)CCCC=C3N(Cc3ccco3)C2=O)CC1	none (no result: VP16 counter, HepG2 viability, TGFb inhibitor, RORgamma inh)
Cc1cc[n+](CC(=O)c2ccc(F)cc2)cc1	none (no result: S2 tox, VP16 counter, RORgamma inh, ATXN2 expr inh)
C/C(=N\NC(N)=S)C1(C)CCCCC1	VP16 counter 8.9µM, TGFb inhibitor inconclusive, RORgamma inh 3.5µM
O=C(/C=C/c1ccco1)NC(=S)Nc1cccc(C(=O)O)c1	none
COCCNC(=O)C1(C)CCCN(C(=O)c2cccc(C(F)(F)F)c2)C1 (configuration not stated)	none (no result: VP16 counter, RORgamma inh)
COc1cc(OC)c(NC(=S)Nc2cccc(C)c2)cc1Cl	VP16 counter inconclusive, RORgamma inh 10µM
O=C(N/N=C/c1c[nH]c2ccccc12)c1[nH]c2ccc(Br)cc2c1-c1ccccc1	VP16 counter inconclusive, TGFb inhibitor inconclusive, RORgamma inh 15.8µM
Cc1cc(N2CCCC2)nc2ccc(NC(=S)NC(C)C)cc12	none
Cc1c(C(=O)N2CCc3ccccc3C2)sc2nc(-c3ccccc3)cn12	none (no result: VP16 counter)
CCOC(=O)C1CCN(S(=O)(=O)c2cc(-c3onc(C)c3C)ccc2OC)CC1	none (no result: S2 tox, VP16 counter, RORgamma inh, ATXN2 expr inh)
CCNC(=O)c1c(NC(=O)c2nc(S(=O)(=O)CC)ncc2Cl)sc2c1CCCC2	HepG2 viability 4µM, TGFb inhibitor 1.4µM (no result: S2 tox, VP16 counter, RORgamma inh, ATXN2 expr inh)
CCOc1ccc(CNC(=O)c2cnc3sc(N4CCOCC4)nn3c2=O)cc1OC	none (no result: S2 tox, VP16 counter, RORgamma inh, ATXN2 expr inh)
Cc1cc(C)n(-c2nc3ccccc3c(=O)n2OCC(N)=O)n1	VP16 counter 20µM, RORgamma inh 6.3µM
NS(=O)(=O)c1ccc(NC(=S)NC2CCCCC2)cc1	none
O=C(NNc1ccccc1[N+](=O)[O-])Nc1ccc(Cl)c(Cl)c1	TGFb inhibitor inconclusive, RORgamma inh inconclusive
Fc1ccccc1/C=N/Nc1nc(-c2ccccn2)nc2ccccc12	VP16 counter 0.5µM, RORgamma inh 0.25µM (no result: S2 tox, HepG2 viability, TGFb inhibitor, ATXN2 expr inh)
